# An excerpt weighted towards active compounds, which were near 1.6% of everything screened.
# mHtt clearance = clearance of mutant huntingtin inclusions, primary screen, imaging, HeLa Exon1htt(103Q)mCFP, confocal imaging | aggregate imaging; zero = plate's median compound well | inhibition, % at 1.5 µM | 47,000 tested, 0.42% active | AID 853, 2007;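 active means inhibition of aggregate fluorescence above about 70%, also judged a hit by eye on the cell image, limit read from the data, passing the limit was not always enough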;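 further: cells exposed to compound for three days before fixation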
# Jurkat viability = cytotoxicity toward Jurkat T cells, primary screen, cytotoxicity control, cell-based, Jurkat E6.1, 60K MLSMR library | Jurkat E6.1 viability, ATP luminescence, 48 h | inhibition, % at 4 µM | 56,000 tested, 1.2% active;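 active means inhibition above the mean inhibition of all tested compounds plus 3 SD, cut at about 28% in these data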
# Cdc25B inh = inhibitors of Cdc25B phosphatase catalytic domain, primary screen, biochemical, OMFP fluorescence; M-phase inducer phosphatase 2 (Homo sapiens), P30305; recombinant Cdc25B, OMFP fluorescence Ex485/Em525; inhibition, %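 (compounds tested at 10 µM final in the well)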; 65,000 tested, 0.1% active; AID 368, 2006; in the data active means inhibition above about 50%
# Target sequence (P30305 whole entry, looked up, the tested form may be a part): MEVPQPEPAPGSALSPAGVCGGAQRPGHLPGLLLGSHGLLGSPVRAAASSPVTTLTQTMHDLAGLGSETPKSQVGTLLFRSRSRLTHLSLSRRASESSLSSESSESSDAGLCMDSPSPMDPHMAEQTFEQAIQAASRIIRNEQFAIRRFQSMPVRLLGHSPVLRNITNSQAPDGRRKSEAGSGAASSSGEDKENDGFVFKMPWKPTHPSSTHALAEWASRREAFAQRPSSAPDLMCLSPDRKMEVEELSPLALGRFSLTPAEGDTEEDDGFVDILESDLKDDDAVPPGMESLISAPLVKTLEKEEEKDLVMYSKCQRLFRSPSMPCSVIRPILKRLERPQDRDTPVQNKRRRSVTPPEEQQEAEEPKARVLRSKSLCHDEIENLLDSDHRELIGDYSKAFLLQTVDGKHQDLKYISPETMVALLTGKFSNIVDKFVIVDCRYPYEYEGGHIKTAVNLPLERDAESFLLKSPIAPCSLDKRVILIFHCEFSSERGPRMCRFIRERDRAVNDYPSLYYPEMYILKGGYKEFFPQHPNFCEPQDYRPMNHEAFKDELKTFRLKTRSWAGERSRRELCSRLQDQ
# MKP-1 inh = MKP-1 phosphatase inhibitors, primary screen, biochemical, in vitro | Dual specificity protein phosphatase 1 (Homo sapiens), P28562 | recombinant MKP-1, OMFP hydrolysis fluorescence | inhibition, %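 (compounds tested at a single concentration somewhere between 10 and 100 µM)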 | 65,000 tested, 0.15% active | AID 374, 2006;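 active means inhibition above about 50%, limit read from the data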;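 further: 0% = DMSO max control wells and 100% = wells with enzyme stopped by NaOH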
# SKBR3 24h inh = SK-BR-3 proliferation inhibitors, primary screen, cell-based, human, 24 h; SK-BR-3 viability, CellTiter-Glo ATP luminescence; active compounds read low; viability, % at 10 µM; 41,000 tested, 0.47% active;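 active means viability at or below the median of all test compounds minus 3 SD, in both replicates if run twice, cut at about 45% in these data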;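 further: 100% = median untreated cell wells and 0% = median positive control drug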
# Starred values were filed as active, the others as inactive; i = inactive; ? = inconclusive; nt = no result shown.
SMILES,mHtt clearance,Jurkat viability,Cdc25B inh,MKP-1 inh,SKBR3 24h inh
COC(=O)C1=C(C)N(c2ccc(S(N)(=O)=O)cc2)C(=O)C1,nt,nt,nt,nt,93
COc1cc(C2Nc3ccc4ncccc4c3C3=C2C(=O)CCC3)ccc1O (stereo not drawn),nt,81*,13,6,89
CN1c2ccccc2C(C)(C)C12C=Cc1cc(O)ccc1O2 (stereo not drawn),nt,54*,2,13,nt
COCCOC(=O)C1=C(C)N=C2SCCC(=O)N2C1c1cc(Br)ccc1OC (stereo not drawn),nt,-3,-8,2,86
COc1ccc(-c2noc(CCC(=O)N3CCN(c4cc(C)ccc4C)CC3)n2)cc1,nt,nt,-4,21,nt
COc1ccc(-c2nnc(SCC(=O)Nc3ncc(C)s3)n2-c2ccccc2)cc1OC,nt,50*,10,33,68
Cc1ccc2[nH]c3c(N4CCN(Cc5ccccc5)CC4)ncnc3c2c1,26,nt,6,-22,62
CCCCn1c(NC(=O)c2ccc(F)cc2)c(C#N)c2nc3ccccc3nc21,nt,5,79*,?,nt
CCOc1ccc2nc(NC(=O)c3ccoc3C)sc2c1,nt,42*,1,10,75
COCCNC(=O)c1ccc2c(c1)nc(C)n2-c1cc(OC)c(OC)c(OC)c1,65,-2,9,13,87
CC(=O)Oc1c(Cl)c(N2CCOCC2)c(OC(C)=O)c2ccccc12,nt,1,2,18,92
Cc1cc(C(=O)Nc2ccccc2C(F)(F)F)no1,nt,-3,-14,9,87
CC(NC(=O)NCc1cccnc1)(C(F)(F)F)C(F)(F)F,-19,nt,-34,-18,102
COc1ccc(N2CCN(Cc3cc(=O)oc4cc(C)c(Cl)c(C)c34)CC2)cc1,8,8,0,5,42*
COc1ccc(C2=CC(c3ccc(Cl)cc3)n3cnnc3N2)cc1OC (stereo not drawn),nt,nt,-14,26,40*
COC(=O)c1ccc(C)c(NS(=O)(=O)c2ccc3c(c2)OCCO3)c1,-128,92*,-9,-11,nt
CCOc1cc(N2CCOCC2)c(OCC)cc1NS(=O)(=O)c1ccc(Cl)s1,nt,69*,4,11,nt
COCc1cc(CN2CCCC2)c(O)c2ncccc12,nt,43*,-7,5,89
CC1CC(C)CN(c2nc3c(c(=O)n(C)c(=O)n3C)n2CCSc2nc3ccccc3o2)C1 (stereo not drawn),nt,-2,-5,1,nt
O=C(O)c1ccccc1C(=O)N1CCN(c2cccc(Cl)c2)CC1,3,-11,-3,10,102
Cc1ccc(OCCN2CCN(C(=O)CCC(=O)Nc3nnc(C(C)C)s3)CC2)cc1,-3,55*,-1,-1,84
N#CC1=C(N)N(c2ccc(Oc3ccccc3)cc2)C(=O)C1,nt,1,-7,-2,nt
Cc1cccc(C)c1NC(=O)C(c1ccccc1)N1CCC2(CC1)OCCO2 (stereo not drawn),-62,12,-6,-10,34*
Cc1ccc(C)n1-c1ccc(N2CCOCC2)cc1,97*,0,4,-6,85
N#Cc1cccc2cnccc12,nt,-2,6,4,91
SMILES,mHtt clearance,Jurkat viability,Cdc25B inh,MKP-1 inh,SKBR3 24h inh
CCn1c(SCC(=O)Nc2nc3ccc(OC)cc3s2)nc2c1c(=O)n(C)c(=O)n2C,nt,4,2,50*,67
O=C(NC1CCCCC1)c1nc2c(nnn2Cc2ccccc2Cl)c(=O)[nH]1,74*,-4,1,19,96
c1ccc(N2CCN(c3c4c(nc5ncnn35)CCC4)CC2)cc1,nt,nt,-5,-6,nt
O=C(Nc1nc2n(n1)C(c1ccc(Cl)cc1)CC(c1ccc(Cl)cc1)N2)c1ccco1 (stereo not drawn),-13,-11,8,11,81
O=C(CSc1ncnc2sc3c(c12)CCCCC3)NCc1ccco1,nt,38*,0,2,105
Cc1c(Cl)c(C(F)(F)F)nn1CC(=O)N1CCSCC1,-20,nt,-20,-18,73
O=C(COC(=O)CN1C(=O)c2ccccc2C1=O)Nc1ncc(Cl)cc1Cl,nt,0,5,11,nt
O=C(CN1C(=O)c2ccccc2S1(=O)=O)NCCSc1ccccc1,nt,-5,-6,-20,44*
Cc1cc2oc(=O)cc(CN3CCC(C)CC3)c2c(C)c1Cl,nt,-2,-8,-9,90
Clc1cccc(-c2nnc(-c3ccccc3)o2)c1,-49,8,-8,-4,18*
COc1ccccc1-c1nnc2sc(-c3cnccn3)nn12,nt,-2,-8,7,84
COc1ccc(C(=O)N(Cc2ccco2)Cc2cc3cc(C)ccc3[nH]c2=O)cc1OC,nt,-2,-2,-9,96
CC1=C(C#N)c2nc(N)c(C#N)c(C)c2/C1=C\c1ccccc1,nt,1,6,19,102
CCCCCC(=O)Nc1ccc2oc(-c3cccnc3)nc2c1,71*,0,14,14,111
CCn1c(CSc2ncccn2)nnc1SCC(=O)N1CCc2ccccc21,nt,-6,1,15,87
Cc1n[nH]c(=O)nc1NCC1CCCO1 (stereo not drawn),76*,-5,-7,-8,110
CCC(Sc1nnnn1-c1ccccc1)C(=O)NC(C)c1ccccc1 (stereo not drawn),71*,-1,-6,-11,95
CCc1ccc2oc(-c3cc(N)ccc3O)nc2c1,nt,0,6,-11,93
CCOc1cc(NC(=O)C2CC2)c(OCC)cc1NC(=O)c1cccnc1,nt,1,-1,-12,96
N#C/C(C(=O)NCc1ccccc1)=C1\SC(CCO)C(=O)N1c1ccccc1 (stereo not drawn),22,nt,84*,-13,76
O=C(NCc1ccco1)C(c1ccco1)N(Cc1cccs1)C(=O)Cn1nnc2ccccc21 (stereo not drawn),83*,nt,nt,nt,nt
Clc1ccc(CCNc2ncnc3nc[nH]c23)cc1,32,35*,-11,1,nt
CCOc1ccc(S(=O)(=O)N2CCN(c3ccc(OC)cc3)CC2)c2cccnc12,0,6,-4,13,77
CCOc1ccc(-c2cc(CCCC(=O)Nc3cccc(OC)c3)no2)cc1,nt,91*,-6,10,nt
CC(C)C[C@H](N)c1nnc(S(=O)(=O)Cc2ccc(F)cc2)o1,nt,10,-2,-10,33*
COc1ccc(C2/C(=C(/O)c3ccc(F)cc3)C(=O)C(=O)N2CCCN(C)C)cc1 (stereo not drawn),nt,nt,-7,7,88
CCOC(=O)C(CC)n1cnc2sc3c(c2c1=O)CCC3 (stereo not drawn),nt,6,84*,-24,110
CC(C)CC(C(=O)NCc1ccccn1)N1C(=O)c2ccccc2C1=O (stereo not drawn),nt,5,-5,24,nt
O=C(CN1C(=O)c2ccccc2S1(=O)=O)N1CCN(Cc2ccc3c(c2)OCO3)CC1,32,1,-3,3,40*

# Assay outcomes as filed in PubChem.
